Test results published in the supplement of paper PMC10681739.

Legend:
RUNX1 [1] = biological target: RUNX1 (UniProt Q01196); assay: RUNX1 binding intensity (PBM fluorescence), RUNX1 alone (arbitrary fluorescence units); higher = stronger binding; settings: RUNX1 concentration 2 nM; ETS1 concentration 0 nM
Protocol: (§1)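 Cooperative gcPBM on 36-bp genomic probes with neighbouring ETS1 and RUNX1 sites. Recombinant human RUNX1 (2 nM) was incubated alone or with ETS1 (25 nM) and detected with anti-RUNX1 antibody plus Alexa488 secondary. Values are medians over 4 replicate spots; the RUNX1+ETS1 data were normalised to the RUNX1-only data. The probes sit in constant array flanks that are not printed.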

ETS1 = biological target: T1, ETS1 (UniProt P14921); assay: ETS1 binding intensity (PBM fluorescence) in presence of RUNX1, normalised to ETS1-only experiment (arbitrary fluorescence units); higher = stronger binding; settings: ETS1 concentration 1 nM; RUNX1 concentration 25 nM
T1 sequence: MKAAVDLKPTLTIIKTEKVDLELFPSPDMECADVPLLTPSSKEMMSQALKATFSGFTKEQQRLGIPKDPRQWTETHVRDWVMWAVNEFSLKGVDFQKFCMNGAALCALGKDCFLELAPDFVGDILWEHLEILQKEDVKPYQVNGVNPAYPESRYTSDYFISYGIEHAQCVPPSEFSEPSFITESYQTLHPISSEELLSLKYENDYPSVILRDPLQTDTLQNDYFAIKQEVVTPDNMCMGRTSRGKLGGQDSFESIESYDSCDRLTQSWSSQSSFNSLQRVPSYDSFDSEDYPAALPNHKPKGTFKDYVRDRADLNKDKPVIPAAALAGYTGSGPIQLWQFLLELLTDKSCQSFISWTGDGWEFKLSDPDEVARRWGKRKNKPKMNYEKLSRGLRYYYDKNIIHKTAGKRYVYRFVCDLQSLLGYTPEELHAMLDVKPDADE

RUNX1 [2] = biological target: RUNX1 (UniProt Q01196); assay: RUNX1 binding intensity (PBM fluorescence) in presence of ETS1, normalised to RUNX1-only experiment (arbitrary fluorescence units); higher = stronger binding; settings: RUNX1 concentration 2 nM; ETS1 concentration 25 nM
Protocol: as §1
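For RUNX1 binding intensity (PBM fluorescence) in presence of ETS1, normalised to RUNX1-only experiment in this document: Full-length recombinant human ETS1 or RUNX1 bound to double-stranded 36-bp genomic probes on microarrays, detected by protein-specific primary antibody and Alexa488 secondary, spot fluorescence as median of four replicate spots.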
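For RUNX1 binding intensity (PBM fluorescence), RUNX1 alone in this document: Full-length recombinant human RUNX1 bound to double-stranded 36-bp genomic probes on a high-density microarray, scored as Alexa488 fluorescence per spot via anti-RUNX1 antibody, median of four replicate spots.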

Sequence of RUNX1 (Q01196 whole entry): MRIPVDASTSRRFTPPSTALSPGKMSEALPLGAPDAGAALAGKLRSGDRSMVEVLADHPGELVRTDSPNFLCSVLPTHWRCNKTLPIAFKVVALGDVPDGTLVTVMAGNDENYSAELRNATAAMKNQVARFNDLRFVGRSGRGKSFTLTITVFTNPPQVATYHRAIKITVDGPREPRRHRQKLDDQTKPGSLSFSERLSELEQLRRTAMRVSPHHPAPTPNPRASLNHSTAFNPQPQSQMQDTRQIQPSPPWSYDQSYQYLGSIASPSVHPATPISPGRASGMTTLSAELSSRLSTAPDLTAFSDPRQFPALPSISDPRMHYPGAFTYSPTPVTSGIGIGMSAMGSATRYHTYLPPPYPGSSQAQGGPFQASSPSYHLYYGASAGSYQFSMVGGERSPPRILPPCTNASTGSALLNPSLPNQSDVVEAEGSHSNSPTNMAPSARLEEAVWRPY

Sequence	RUNX1 binding intensity (RUNX1 [1])	ETS1 binding intensity (ETS1)	RUNX1 binding intensity (RUNX1 [2])
CCCACTTCCTGTCTGCTTCCCTCCACCGCTCAGACC	1890	2650	4290
GTTTCATGTTAAGTAGGATGTGGTCAGTTAGCTTCG	1120	5410	1290
TTGGTCAGGATGTGGCTGAAGAAGCCACAAGAAAAA	769	943	1130
AGCAGCTGCCAGAGGAAGTCTGCGGTCGGAACAGGC	1410	10800	3400
TAAATGTTTCCTAAAAGCTCTTTCATAAACCACAGT	970	669	884
TTACGTTAAGGAGGAAACTCTGTGGTTAAACTGTAG	1230	2050	1810
GTGTTTCCTCTTTGTTTTGGGGCTGTGGTTGCCACA	1330	600	3180
CCAGACCCGGCGGAACTACCGTGCCCACAAGGCAGC	876	564	894
GTTTCTCTGGCCAGGAAATTGAGGTTTCTGTTAGTC	851	3260	1660
GGCTGCGACTTCCGGACTGCTCCTGGCCGCAGGGGG	813	2500	1370
GCAAGGCAACAGGAAATTGTGGGGAAATTTTAAAAA	770	6190	1070
AACCAATCGAGCGGAGGAAACCGCGGCGTTAGCGTG	864	1020	840
AGCAACAACAAAGGAAGTGGCGGCCGCAGGGGGAGG	795	2160	909
CAGCAAAAGGCAGGATGTGGTTAAAACTGTGCTCTG	1110	29000	17100
GCTGCCACTTCCCTTGCTTATTTCATGTGGTTTGGA	1230	794	1980
CGGCTGTTTTCCAGGATGTTGTGGTCATGGCGGTGT	2920	6320	4090
GAGGCCCAGGATGTGGCTGGAGGCCTGTGGTGGGAC	700	1130	864
TCGCCCACTTCCCCACCTCTCAAAAGACCACAGGCA	1560		2140
ACAGGAAATGTTAGAGGTTGAGTTAGCGGTTATGAG	833	3640	914
AGAACAAAACAGGAAATAGTGGTTTGCAAAAATATA	736	8400	1730
GCCATCCGCAGGACTCCGCGTTCTCGCGGTAAGTGG	736	464	883

Sequence	RUNX1 binding intensity (RUNX1 [1])	ETS1 binding intensity (ETS1)	RUNX1 binding intensity (RUNX1 [2])
CCTCTTGCTGCCTCTTCCTGTGGTCTTTTCTCTGTC	1840	951	2720
GTGCTCCTCGCTTCCTCCGCGGTCTTCCGAGCGGTC	1150	365	1370
CCTGGGCAAGGCCGGATGCCTGTGGCTTCCAGGCTG	685	3350	1060
CTCACAACTCGCGTCCGGCGGAGACCACAATTCCCG	863	530	1230
CTCCATCTGCCCGGAAAACCGCAGCCGCCCCAACCT	28600	3690	34700
CCTGTCCGGAAGTCCTGAGAGGGAATCGCCCGCAAA	963	5360	1690
TCTCGTCCGGTCCTTGCTCCCCCTCCCCGCAGCGCT	1090	790	1980
AGGCGCCGGAAAAACTACATCTCCCACAATCCTCGG	965	396	913
TATCACATCCTGCCGGACAAAAAGGCCAAACCACCT	919	473	1850
TTTACAGGAAATTACAGGGGTTAAACCAAACCACAA	941	1140	1820
TACATAGGCGGAAGTGGCCTGCGGGCGCCGGAGTTG	714	9480	1710
GTCCCACGCGACTTCCTGCGGGAAACATGGCGGCAT	771	1820	2170
TGTGCTGACTACAGGATGCTGTGGTTAGTCAGGTTG	809	13800	1720
CCGGTCCTGACCGGAAGCGGTAACCGTCACTCCTTC	703	29000	7940
GTCAGGGGAACAGGATGTGGGTGGGAGCCAGCCCCA	729	5560	2540
TTTGAGCGGGCAGGATGTGGTGACAATGATACTGCA	750	8140	2370
CTTGCTTAACGCTTCCTGAGGGGTGGTTTGGGTTTT	837	369	953
TCCAGCGGAAGGGGGCATCTTTGCGGCAGAGGCAGC	764	431	979
CTCGCGATTCCTCTTCCGCTGCGGTCTCCTTAACAC	1290	841	2170
CCAGCCGGAAGCCCCGCCCCCTAGAGGCACCGCGGA	1000	962	1270
AATCATTTCCTGCCCTAACGTTTGTGGTCTGCCTAG	832	1720	2760
